Screening results deposited in PubChem BioAssay by several laboratories.
A selection: hits, their analogues and other compounds. The true share with any hit is near 3.1%.
NadD inh = inhibitors of S. aureus NadD, primary screen, biochemical, colorimetric, uHTS; Nicotinate-nucleotide adenylyltransferase NadD (Staphylococcus aureus N315); purified NadD enzyme, colorimetric absorbance read-out; inhibition, % at 20 µM; actives 0.78% (n = 360,000); AID 602399, 2012; in the data active = inhibition above about 26%
Calb FLC = C. albicans growth inhibition with fluconazole, primary screen, CaCi-2 strain, Alamar Blue fluorescence; actives 0.57% (n = 300,000); C. albicans CaCi-2 (fluconazole-resistant clinical isolate) + fluconazole, 48 h; growth inhibition, % (test concentration not listed);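 active = growth inhibition above about 58% in most replicates, limit read from the data, passing the limit was not always enough; inconclusive = exactly half the replicates above a set limit; inactive = most replicates below a set limit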;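 note: all wells also contain fluconazole at 8 µg/ml as a sub-toxic cotreatment; 0% = median of DMSO wells and 100% = median of geldanamycin control wells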
ATG4B inh = ATG4B protease inhibitors, primary screen, biochemical, fluorescence, uHTS; inhibition, % at 8.33 µM; Cysteine protease ATG4B (Homo sapiens), Q9Y4P1; AID 504462, 2011; ATG4B cleavage of LC3-PLA2, NBD-HPC fluorescence, 1 h; actives 0.51% (n = 340,000); in the data active = inhibition above about 40%
SUMO Mot1 rescue = yeast Mot1-301 growth rescue at high temperature, primary screen, SUMOylation pathway inhibitor project, S. cerevisiae, ATP luminescence, 38.5C; actives 1% (n = 320,000); AID 2716, 2010; growth rescue, % at 18.8 µM; S. cerevisiae Mot1-301 growth rescue; percent above DMSO median, 100 means doubled;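 active = every valid replicate shows activation above 250% relative to neutral control wells; inactive = the rest, any valid replicate at or below 250%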;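 note: OY570 slx delta 5 strain wells were the positive control but not used for scaling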
FAS-TE inh = FAS thioesterase domain inhibitors, primary screen, biochemical, fluorescence intensity, uHTS | Fatty acid synthase (Homo sapiens), P49327 | recombinant FAS-TE, OMFH fluorogenic substrate, fluorescence endpoint | inhibition, % at 15 µM | actives 0.67% (n = 360,000) | AID 602261, 2012;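 active = compounds whose normalised, plate-corrected inhibition of enzyme fluorescence in the single-dose primary screen is 50% or more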;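 note: 0% = DMSO with enzyme and 100% = substrate without enzyme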
ATG4B confirm = ATG4B protease inhibitors, retest, confirmation, biochemical, fluorescence, single concentration | actives 92% (n = 320) | inhibition, % at 8.33 µM | shares compounds with ATG4B inh | ATG4B protease fluorescent substrate cleavage assay | AID 504757, 2011; in the data active = inhibition above about 39%
PLA2 counter = PLA2 enzyme inhibition, counter-screen for ATG4B inhibitor project, biochemical, single concentration, uHTS hits | AID 588402, 2011 | actives 66% (n = 1,600) | shares compounds with ATG4B inh | inhibition, % at 8.33 µM | purified PLA2, NBD-C6-HPC fluorescence, 45 min; in the data active = inhibition above about 50%
* = called active by the depositor; u = inconclusive; x = no result shown.

SMILES	NadD inh	Calb FLC	ATG4B inh	SUMO Mot1 rescue	FAS-TE inh	PLA2 counter	others
CCCCCCN1C[C@H](O)[C@@H](n2cc(COC(=O)c3ccccc3)nn2)C[C@@H]1c1ccccc1	0	x	x	x	1	x
c1ccc(-c2cn(-c3ccccc3)c3[n+]2CCS3)cc1	-1	2	-4	84	-8	x
CC1Cc2ccccc2N1C(=O)COC(=O)c1c2c(nc3ccccc13)CCCCC2 (stereo not given)	11	u	44*	-8	33	49
O=C(NCCc1ccc(O)c(Br)c1)c1ccc(Br)o1	-3	x	x	x	-10	x
CC(NS(=O)(=O)c1ccc(CCC(=O)NCc2cccnc2)cc1)c1ccccc1 (stereo not given)	3	8	90*	-9	-6	-4
COC(=O)c1ccc(CSc2nc3ccccc3c(=O)n2-c2ccccc2)o1	3	14	65*	6	19	73*
Cc1sc(NC(=O)c2ccccc2)c(C(=O)c2ccccc2)c1C	-3	2	50*	x	14	43	ATG4B confirm=73*
Cc1ccccc1-c1nc(CN2CCCC(C(=O)NCCCN3CCOCC3)C2)c(C)o1 (stereo not given)	-3	u	-5	128	-12	x
COc1cccc(-c2noc(-c3ccc(Cl)nc3)n2)c1	-6	32	8	13	0	x
O=C1NC[C@H](c2ccccc2)N(CCc2cccc(F)c2)C1=O	-1	12	-4	1	-8	x
O=c1c2ccccc2nc(/C=C/c2ccc(O)cc2)n1CCc1ccccc1	5	-3	48*	-2	18	48	ATG4B confirm=72*
CN(Cc1ccc(C(C)(C)C)cc1)C(=O)C1CCN(C(=O)Nc2ccccc2)CC1	4	-2	1	128	8	x
Cc1cc(N/N=C/c2cccc(F)c2)nc(NCc2ccccc2)n1	-6	15	73*	0	19	80*
COC(=O)c1ccc(C(=O)N2CCCC(Nc3ccc(C(C)C)cc3)C2)cc1 (stereo not given)	-4	7	81*	22	2	82*
O=C(N/N=C/c1ccc[nH]1)c1ccc([N+](=O)[O-])cc1	-1	-16	-4	-11	-5	x
O=C(NC(Cc1ccccc1)C(=O)O)OCC1c2ccccc2-c2ccccc21 (stereo not given)	-1	40	44*	74	4	63*
O=C(CN1CCCCC1)Nc1nnc(-c2ccccc2)s1	3	1	-7	-11	-3	x
Cc1ccc(C)c(C(=O)COC(=O)Cn2c(C)csc2=O)c1	-8	-13	3	-7	8	x
CN1C(=O)c2cccc3c(Br)ccc(c23)C1=O	-4	1	-1	0	1	x
Cc1c(Cl)cccc1NC(=S)Nc1ccc(S(=O)(=O)Nc2ncccn2)cc1	-2	x	31	-2	-6	x
Cn1c(-c2ccc3c(c2)OCO3)cnc1NCc1cccc(Cl)c1	-3	-25	52*	-1	5	58*
O=C(O)C1=NN(c2cc(Cl)c(S(=O)(=O)O)cc2Cl)C(=O)C1	11	x	12	x	-9	x
O=C(O)c1cc(-c2ccco2)nn1-c1cccc(Cl)c1	6	12	17	33	0	x
Nc1c(C(=O)Nc2ccccc2F)sc2nc(Cc3ccccc3)cc(C(F)(F)F)c12	-2	3	66*	5	-91	-3
CCOc1ccc(C(=O)NC(=S)Nc2cccc(S(=O)(=O)NC3=NCCC3)c2)cc1	-2	14	-14	7	-5	x
SMILES	NadD inh	Calb FLC	ATG4B inh	SUMO Mot1 rescue	FAS-TE inh	PLA2 counter	others
COC(=O)c1sc(N(C)C)c(C#N)c1-c1ccccc1	-5	11	44*	111	8	40	ATG4B confirm=64*
CCn1cc(C(=O)OCC(=O)OC2CC(C)CCC2C(C)C)c(=O)c2ccc(C)nc21 (stereo not given)	13	29	71*	-34	26	71*
COc1cc(OC)cc(C(=O)NNC(=O)CN2C(=O)NC(C)(c3ccc(C)cc3)C2=O)c1 (stereo not given)	0	5	-1	6	-5	x
CC(=O)C1=C(O)C(=O)N(c2ccc(O)cc2)C1c1cccc([N+](=O)[O-])c1 (stereo not given)	-1	1	4	3	-5	x
COc1ccc(CNC(=O)Nc2nc(C(N)c3ccccc3)cs2)cc1 (stereo not given)	4	x	x	x	-3	x
S=C(Nc1ccccc1Oc1ccccc1)Nc1cccc(Cl)c1Cl	1	6	88*	18	30	95*
NC(=O)Cc1ccc(Nc2nnc(-c3ccccc3)c3ccccc23)cc1	0	35	82*	0	-2	82*
COC(=O)c1ccc(CSc2nc3c(c(=O)n2-c2ccc(F)cc2)SCC3)o1	-3	2	48*	-5	24	50
C[C@@]12C(=O)Nc3ccccc3C(=O)N1[C@H]1c3cc(Cl)ccc3OC[C@@H]1[C@@H]2c1ccccc1	8	x	0	228	47	x
O=C(c1ccco1)N1CCN(c2nc(C3CC3)nc3sc4c(c23)CCCC4)CC1	5	-8	93*	21	25	91*
Cc1sc(-n2c(C)cc(/C=C3\SC(=S)NC3=O)c2C)c(C#N)c1C	25*	46	81*	-3	21	74*
COc1ccc(C=O)cc1CN1CCCN(Cc2ccccc2F)S1(=O)=O	-9	5	53*	-8	17	56*
Cc1cccc(C)c1OCc1cc(C(=O)NCc2ccc(Cl)s2)no1	-1	25	61*	1	22	67*
Cc1ccc(OCc2cc(C(=O)NCc3cc(F)ccc3C)no2)cn1	1	-15	50*	x	1	54*
O=C1C2C3C=CC(C3)C2C(=O)N1/N=C/c1cn(Cc2ccc(F)cc2)c2ccccc12 (stereo not given)	7	2	48*	-7	24	70*
CCOC(=O)c1c(NC(=O)C(C)Sc2nnc(C)c(=O)[nH]2)sc2c1CCCC2 (stereo not given)	8	1	62*	-22	-5	65*
CCOC(=O)c1c(C)nc2sc(C(N)=O)c(N)c2c1-c1ccc(OC)cc1	1	-6	65*	-22	1	74*
